Source: PubChem
Wnt bcat act: Wnt/beta-catenin pathway activation. Wnt/beta-catenin reporter cell assay, activator, plate reader. activation, % at 9.35 µM. 300,000 compounds, 1.2% hits. AID 743398; in the data active = activation above about 30%, passing the limit was not always enough; inconclusive = no clear call, values can overlap the other calls
INS-1E GSIS act: primary screen for activators of insulin secretion dependent on glucose, INS-1E cells, GLuc reporter luminescence. INS-1E GLuc reporter insulin secretion, 2-3 h. activation, % at 16.6 µM. 370,000 compounds, 0.61% hits. AID 743287;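 active = lowest replicate activation of at least 40%, so every replicate reaches that level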
MITF TRPM1 HTS: increases MITF-driven TRPM1 promoter luciferase signal. SK-MEL-5 TRPM1-promoter luciferase, 24 h; % of positive control, neutral wells = 0. activation, % at 12.5 µM. 300,000 compounds, 0.75% hits. AID 588334;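 active = mean activation of at least 80% with every replicate also reaching 80%; inconclusive = mean reaches 80% but some replicate falls short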
Env fusion inh: blocks HIV Env-driven cell-cell fusion; HeLa-JRFL Env/CEM21 cell fusion, luciferase; inhibition, % at 12.3 µM; 360,000 compounds, 1.1% hits; AID 651610;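 active = mean replicate inhibition score of at least 50 and every replicate individually at or above 50; inconclusive = only one of the two criteria met; inactive = mean below 50 and not all replicates reaching 50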
CFTR F508del cor: CFTR F508del correction in bronchial cells; activity (quench increase), % at 7.58 µM; CFBE cells, YFP halide quenching; stimulated with forskolin plus potentiator P3; % fluorescence drop versus neutral controls; 350,000 compounds, 0.36% hits;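 active = mean added fluorescence quench of at least 8% versus neutral control, with both replicates also reaching 8%; inconclusive = only one of the mean or replicate conditions met; inactive = mean below 8% and not both replicates reaching 8%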;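 note: cells transiently co-express mutant CFTR-F508del with the halide-sensitive YFP; corrector assay measuring rescue of mutant channel to the surface after 24 h compound exposure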
A number is an active result; – = inactive; ? = inconclusive; · = no result shown; ! = a repeat was not active; [ ] = another dose, or the depositor's remark. Only some compounds are listed: those with a hit (about 2.7% of all), similar ones and a draw of the others.

SMILES | Wnt bcat act | INS-1E GSIS act | MITF TRPM1 HTS | Env fusion inh | CFTR F508del cor
Fc1ccc(/C=N/NC(=S)Nc2ccc(Cl)cc2Cl)cc1 | – | – | – | – | 10
C/C(N)=C(/C#N)C(=O)CSc1nnc(Nc2ccccc2C)s1 | · | · | – | · | ·
O=C(NCc1ccncc1)C1=NN(c2ccccc2)C(=O)CC1 | – | – | – | – | –
Cc1ccc(S(=O)(=O)N(C)C[C@H]2OCCCC[C@H](C)Oc3ccc(NS(C)(=O)=O)cc3C(=O)N([C@@H](C)CO)C[C@H]2C)cc1 | · | – | · | – | –
Cc1cc(C)n(-c2ccc(C(=O)Nc3nc4ccccc4s3)cc2)n1 | ? | · | – | · | ·
C[C@@H]1CN([C@@H](C)CO)C(=O)Cc2cc(NC(=O)Nc3ccccc3)ccc2O[C@H]1CN(C)S(=O)(=O)c1cccs1 | · | – | · | – | –
O=C(Nc1cc(Cl)ccc1Cl)c1ccco1 | – | – | – | – | –
Nc1nc2c(ncn2[C@@H]2O[C@H](C(=O)NCC(c3ccccc3)c3ccccc3)[C@@H](O)[C@H]2O)c(=O)[nH]1 | – | · | · | 75 | –
CCCC(=O)Nc1nc(-c2ccc3c(c2)OCCO3)cs1 | – | – | 91 | – | –
Fc1ccc(-c2nc(-c3cccs3)[nH]c2-c2ccc(F)cc2)cc1 | – | – | – | · | –
CCOC(=O)[C@@H](C)N(Cc1ccc(OC)cc1)S(=O)(=O)N(Cc1ccccc1)[C@H](C(=O)OC)C(C)C | – | – | – | 92 | –
COc1ccc(OCC(=O)N2CCc3ccccc32)c([N+](=O)[O-])c1 | – | – | · | – | –
CO[C@@H]1CN(C)C(=O)c2ccc(NS(=O)(=O)c3ccccc3)cc2OC[C@@H](C)N(Cc2ccccn2)C[C@H]1C | · | – | · | · | –
Cc1ccc(S(=O)(=O)NC2c3cccc4cccc(c34)C2Sc2nc(C)cc(C)n2)cc1 (stereo not drawn) | – | – | – | 98 | ·
CC(Sc1ccsc1[N+](=O)[O-])C(=O)NCc1ccccc1 (stereo not drawn) | 54 | – | · | – | –
C(=C\c1ccc(C2[C@@H]3CN(Cc4nccs4)C[C@H]2N3)cc1)/c1ccccc1 (stereo partly drawn) | · | 132! | · | · | –
Cc1csc(NC(=O)c2sccc2C)n1 | 48 | – | – | – | –
CC=Cc1ccc2n(c1=O)C[C@@H]1[C@@H](CO)[C@H](C(=O)NCCC)N(CCC(F)(F)F)[C@H]21 (mixture of isomers) | · | – | · | · | –
c1ccc(-c2ccc3ccccc3n2)cc1 | 47 | – | · | · | –
NC(CCc1ccccc1)c1csc(NC(=O)Nc2cccc(C(F)(F)F)c2)n1 (stereo not drawn) | – | – | · | 55 | –
C[n+]1ccc(/C=C/c2c[nH]c3ccc(F)cc23)cc1 | – | – | – | 59 | –
CC(=O)N(C)C[C@@H]1Oc2ncc(-c3cccnc3)cc2C(=O)N([C@@H](C)CO)C[C@H]1C | · | – | · | – | –
COc1ccc(-c2csc(Nc3cccc(C)n3)n2)cc1C | 37 | – | · | – | –
Cc1ccc2[nH]c3c(N4CCN(Cc5ccccc5)CC4)ncnc3c2c1 | · | · | – | 97 | ·
COc1ccc(-c2ccc(=O)n(CC(=O)Nc3cccc(O)c3)n2)cc1OC | · | 117 | – | – | ·
SMILES | Wnt bcat act | INS-1E GSIS act | MITF TRPM1 HTS | Env fusion inh | CFTR F508del cor
C[C@@H]1CN([C@@H](C)CO)S(=O)(=O)c2ccc(C#C[C@@H](C)O)cc2O[C@@H]1CN(C)CC1CCOCC1 | · | – | · | – | –
CCCNC(=O)N1CC2(C1)CN(C(=O)CC1CC1)[C@H](CO)c1c2c2ccc(OC)cc2n1C | · | – | · | · | –
COc1ccc2c(c1)[C@H]1[C@H](CO2)[C@H](c2ccccc2)[C@]2(C)C(=O)Nc3ccc(C)cc3C(=O)N12 | – | · | · | – | –
CN(C(=O)c1cc(-c2ccc3c(c2)OCO3)on1)c1ccccc1 | – | – | 101 | – | –
CCn1nc(NC(=O)c2ccco2)c2cc3ccccc3nc21 | · | 44 | – | – | ·
CC(C)NC(=O)N(C)C[C@H]1Oc2ccc(NS(C)(=O)=O)cc2CC(=O)N(C)C[C@H]1C | · | – | · | · | ·
COc1cccc(S(=O)(=O)N(C)C[C@@H]2Oc3cc(C4=CCCCC4)ccc3S(=O)(=O)N([C@H](C)CO)C[C@@H]2C)c1 | · | · | · | – | –
CC(C)NC(=O)Nc1ccc2c(c1)C(=O)N([C@@H](C)CO)C[C@H](C)[C@H](CN(C)C(=O)Nc1ccc(F)cc1)O2 | · | – | · | 70[16.7 µM] | –
CCN(CC(=O)Nc1c(F)cccc1F)C(=O)CNC(=O)c1cccs1 | 38.2 | – | – | · | –
Fc1ccc(-c2ccc(C3[C@@H]4CN(Cc5cccc(F)c5)C[C@H]3N4)cc2)cc1 (stereo partly drawn) | · | 376! | · | · | –
COc1ccc(-c2cnc3c(NC=O)cc(-c4ccc(F)cc4)cn23)cc1OC | – | · | · | – | –
COc1ccc(CN(C)C(=O)Cn2cc(C)c(=O)[nH]c2=O)cc1OC | – | 44 | – | · | –
CCOC(=O)C1CCCN(Cc2nc(N)nc(Nc3ccc(Cl)cc3)n2)C1 (stereo not drawn) | – | – | · | · | ·
C[C@@H]1CCCCO[C@H](CN(C)Cc2ccc(C(=O)O)cc2)[C@@H](C)CN([C@H](C)CO)C(=O)c2cc(NC(=O)Cc3ccccc3)ccc2O1 | · | – | · | – | –
Cc1ncsc1C(=O)Nc1nc2c(s1)CCCC2 | – | · | – | · | –
O=C(C[n+]1ccc(C(=O)N/N=C/c2ccc(O)cc2)cc1)c1ccccc1 | – | · | – | – | ·
COc1ccc(Cn2nnnc2C(c2cc3cc(C)cc(C)c3[nH]c2=O)N2CCOCC2)cc1 (stereo not drawn) | · | – | – | 131 | ·
C[C@H](CO)N1C[C@H](C)[C@@H](CN(C)CC2CC2)Oc2ccc(NS(=O)(=O)c3cccs3)cc2CC1=O | · | – | · | · | –
COc1cc2oc(-c3ccc(O)cc3)cc(=O)c2c(O)c1OC | – | · | – | · | –
CO[C@@H]1CN(C)C(=O)c2ccc(NC(=O)C3CC3)cc2OC[C@@H](C)N(C(=O)Nc2ccc(C(F)(F)F)cc2)C[C@H]1C | · | – | · | · | –
O=C(C1CCCC1)N1CC(=O)N2[C@@H](CO)[C@H](c3ccc(-c4cccnc4)cc3)[C@@H]2C1 | · | – | · | · | –
COc1ccccc1C(=O)Nc1ccc2c(c1)C(=O)N(C)C[C@H](OC)[C@H](C)CN(C(C)=O)[C@H](C)CO2 | · | – | · | – | –
CCC(=O)Nc1cccc(C(=O)OCC(=O)c2ccccc2Cl)c1 | · | – | – | – | ·
COc1ccc(-c2nc3ccccc3c(=O)n2CCCN2CCOCC2)cc1 | – | – | – | · | –
O=C(N[C@H]1/C=C\[C@@H](O)CCCC1)OCc1ccccc1 | – | – | 98 | – | –
C[C@@H]1CN([C@H](C)CO)C(=O)c2cccc(NC(=O)c3ccncc3)c2O[C@H]1CN(C)CC1CCCCC1 | · | – | · | 93.4[16.7 µM] | –
O=C(NCCOc1ccc(Cl)cc1)c1ccc2c(c1)OCCO2 | – | – | 98 | · | –
CC(C)NC(=O)[C@@]1(Cc2ccccc2I)c2ccccc2C(=O)N(Cc2ccccc2C(F)(F)F)[C@H]1c1ccc(CO)cc1 | · | · | · | – | –
